# According to publication PMC11062922 (Nature Chemical Biology, 2023):
# Like-named read-outs stand apart in the source and are kept apart here.
# Columns and labels:
# Set-up in all cases: species or system human, MV4-11 + K-562 + COLO205 + SK-N-BE2 + OVCAR-8
# JAK2 = conditions: read-out: apparent Kd; compound concentrations: 100 nM and 1000 nM (sheet 'Samples'), CATDS: 1; n = 1
# GSK3A = conditions: read-out: apparent Kd, n = 1
# GSK3B = conditions: read-out: apparent Kd, n = 1
# PRKCA = conditions: read-out: apparent Kd; compound concentrations: 100 nM and 1000 nM (sheet 'Samples'), CATDS: 0.195929094272485; n = 1
# PRKCB = conditions: read-out: apparent Kd; compound concentrations:100 nM and 1000 nM (sheet 'Samples'); n = 1
# PRKCD = conditions: read-out: apparent Kd; compound concentrations:100 nM and 1000 nM (sheet 'Samples'); n = 1
# PRKCQ = conditions: read-out: apparent Kd; compound concentrations:100 nM and 1000 nM (sheet 'Samples'); n = 1
# RPS6KA6 = conditions: read-out: apparent Kd; compound concentrations:100 nM and 1000 nM (sheet 'Samples'); n = 1
# RPS6KB1 = conditions: read-out: apparent Kd; compound concentrations:100 nM and 1000 nM (sheet 'Samples'); n = 1
# HSP90B1 = conditions: read-out: apparent Kd, n = 1
# ILK = conditions: read-out: apparent Kd; compound concentrations: 100 nM and 1000 nM (sheet 'Samples'), CATDS: 0.49132594031882498; n = 1
# MAPK10 = conditions: read-out: apparent Kd, n = 1
# ICK = conditions: read-out: apparent Kd; compound concentrations: 100 nM and 1000 nM (sheet 'Samples'), CATDS: 0.23938622627213799; n = 1
# STRADA = conditions: read-out: apparent Kd; compound concentrations: 100 nM and 1000 nM (sheet 'Samples'), CATDS: 0.19302175262426299; n = 1
# PIK3CB = conditions: read-out: apparent Kd; compound concentrations:100 nM and 1000 nM (sheet 'Samples'); n = 1
# PIK3CA = conditions: read-out: apparent Kd; compound concentrations: 100 nM and 1000 nM (sheet 'Samples'), CATDS: 0.37756355389393098; n = 1
# PIK3CD = conditions: read-out: apparent Kd; compound concentrations: 100 nM and 1000 nM (sheet 'Samples'), CATDS: 0.43898083182903402; n = 1
# PIM2 = conditions: read-out: apparent Kd; compound concentrations: 100 nM and 1000 nM (sheet 'Samples'), CATDS: 0.17072245355379401; n = 1
# MAPK11 = conditions: read-out: apparent Kd, n = 1
# MAPK14 = conditions: read-out: apparent Kd; compound concentrations:100 nM and 1000 nM (sheet 'Samples'); n = 1
# MAPK9 = conditions: read-out: apparent Kd; compound concentrations:100 nM and 1000 nM (sheet 'Samples'); n = 1
# MAPKAPK2 = conditions: read-out: apparent Kd; compound concentrations:100 nM and 1000 nM (sheet 'Samples'); n = 1
# NQO1 = conditions: read-out: apparent Kd; compound concentrations:100 nM and 1000 nM (sheet 'Samples'); n = 1
# MAP3K12 = conditions: read-out: apparent Kd; compound concentrations:100 nM and 1000 nM (sheet 'Samples'); n = 1
# NUAK1 = conditions: read-out: apparent Kd; compound concentrations:100 nM and 1000 nM (sheet 'Samples'); n = 1
# NUAK2 = conditions: read-out: apparent Kd; compound concentrations:100 nM and 1000 nM (sheet 'Samples'); n = 1
# MAPK8 = conditions: read-out: apparent Kd; compound concentrations:100 nM and 1000 nM (sheet 'Samples'); n = 1
# NLK = conditions: read-out: apparent Kd; compound concentrations:100 nM and 1000 nM (sheet 'Samples'); n = 1
# PIP4K2C = conditions: read-out: apparent Kd; compound concentrations:100 nM and 1000 nM (sheet 'Samples'); n = 1
# [1] = compound concentrations:100 nM and 1000 nM (sheet 'Samples')
# [2] = compound concentrations: 100 nM and 1000 nM (sheet 'Samples'), CATDS: 1
smiles,measurement,setting,value
COC(=O)Nc1nc2ccc(S(=O)(=O)c3ccc(NC(=O)Nc4cc(C(F)(F)F)ccc4F)cc3)cc2[nH]1.Cl [GW680908A],potency estimated from few doses,JAK2,356 nM
CN(C)CC1CCn2c(c(C3=C(c4cn(C)c5ccccc45)C(=O)NC3=O)c3ccccc32)C1 (stereo not drawn) [RO0318830-000],potency estimated from few doses,GSK3A; [1],43.8 nM
same,potency estimated from few doses,GSK3B; [1],53.4 nM
same,potency estimated from few doses,PRKCA,30.2 nM
same,potency estimated from few doses,PRKCB,88.5 nM
same,potency estimated from few doses,PRKCD,34.5 nM
same,potency estimated from few doses,PRKCQ,123 nM
same,potency estimated from few doses,RPS6KA6,56.8 nM
same,potency estimated from few doses,RPS6KB1,1600 nM
O=C(Nc1n[nH]c2nc(-c3ccco3)c(Br)cc12)C1CCN(Cc2ccccc2)C1.O=C(O)[C@H](O)[C@@H](O)C(=O)O (stereo not drawn) [SB-742034-AC],potency estimated from few doses,GSK3A; [1],410 nM
O=C(Nc1ccccc1F)NC1CCN(c2ccnc(Nc3ccc(F)cc3)n2)C1 (stereo not drawn) [GSK1379722A],potency estimated from few doses,HSP90B1; [2],875 nM
Cn1cc(C2=C(c3cn(C)c4cc(Cl)ccc34)C(=O)NC2=O)c2ccccc21 [RO0317597-000],potency estimated from few doses,ILK,1590 nM
same,potency estimated from few doses,"MAPK10; compound concentrations: 100 nM and 1000 nM (sheet 'Samples'), CATDS: 0.50898583433438105",1480 nM
CCCn1cc(C2=C(c3cn(C)c4ccccc34)C(=O)NC2=O)c2ccccc21 [RO0318549-000],potency estimated from few doses,"GSK3A; compound concentrations: 100 nM and 1000 nM (sheet 'Samples'), CATDS: 0.30461249661504503",823 nM
same,potency estimated from few doses,"GSK3B; compound concentrations: 100 nM and 1000 nM (sheet 'Samples'), CATDS: 0.29770520720673899",857 nM
same,potency estimated from few doses,ICK,1320 nM
same,potency estimated from few doses,STRADA,2260 nM
O=C(Nc1n[nH]c2cc(-c3ccco3)ccc12)C1CC1 [SB-737447],potency estimated from few doses,GSK3A; [1],498 nM
same,potency estimated from few doses,GSK3B; [1],645 nM
[2H]C([2H])(c1cccc(C(F)(F)F)c1C)n1ccn2c(=O)cc(N3CCOCC3)nc12 [GSK2289044B],potency estimated from few doses,HSP90B1; [1],112 nM
same,potency estimated from few doses,PIK3CB,16 nM
COc1cccc(C2=C(c3cn(C)c4ccccc34)C(=O)NC2=O)c1 [RO0318649-000],potency estimated from few doses,GSK3A; [1],802 nM
same,potency estimated from few doses,"GSK3B; compound concentrations: 100 nM and 1000 nM (sheet 'Samples'), CATDS: 0.44424601969869798",1340 nM
COc1ccc(Nc2nccc(N3CCC(NC(=O)c4cc5ccccc5s4)C3)n2)cc1 (stereo not drawn) [GSK1379738A],potency estimated from few doses,"HSP90B1; compound concentrations: 100 nM and 1000 nM (sheet 'Samples'), CATDS: 0.19171870490815801",1350 nM
same,potency estimated from few doses,PIK3CA,248 nM
same,potency estimated from few doses,PIK3CD,190 nM
same,potency estimated from few doses,PIM2,2150 nM
CN1CCN(CCc2cccc(C(=O)c3cnn(-c4ccc(F)cc4)c3N)c2)CC1.Cl [RO1160347-001],potency estimated from few doses,MAPK11; [2],1330 nM
Cl.Cn1c(=O)c(Oc2ccccc2F)cc2cnc(NC3CCOCC3)nc21 [RO3304805-001],potency estimated from few doses,MAPK10; [1],1050 nM
same,potency estimated from few doses,MAPK14,58.4 nM
same,potency estimated from few doses,MAPK9,484 nM
same,potency estimated from few doses,MAPKAPK2,73.7 nM
same,potency estimated from few doses,NQO1,1480 nM
Nc1c(C(=O)c2cccc(OCCN3CCOCC3)c2)cnn1-c1ccc(F)cc1 [RO5301104-000],potency estimated from few doses,MAPK11; [2],701 nM
O=C(Nc1n[nH]c2nc(-c3ccccc3)c(Cl)cc12)C1CC1 [SB-734909],potency estimated from few doses,MAP3K12,1520 nM
same,potency estimated from few doses,MAPK11; [1],1940 nM
same,potency estimated from few doses,NUAK1,1980 nM
same,potency estimated from few doses,NUAK2,1350 nM
Cl.Cn1c(=O)c(Oc2ccc(F)cc2F)cc2cnc(N[C@H]3CC[C@H](O)CC3)nc21 [RO3305413-001],potency estimated from few doses,MAPK11; [1],806 nM
same,potency estimated from few doses,MAPK14,5.68 nM
same,potency estimated from few doses,MAPK8,75.9 nM
same,potency estimated from few doses,MAPK9,26.4 nM
same,potency estimated from few doses,MAPKAPK2,4.66 nM
same,potency estimated from few doses,NLK,199 nM
same,potency estimated from few doses,PIP4K2C,791 nM
